# Source: PubChem BioAssay (NCI)
# Compounds without any hit were thinned out: in the full panel of roughly 79,000, 15% have a hit. Values without a mark were called inactive. Calls of active or inactive are those of the source. Cut-off read from the data, not from the text of the source: active = growth inhibition above about 70%; inactive = the rest.
# Key:
# [1] = NCI Yeast Anticancer Drug Screen. Data for the rad52 strain (AID 147);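 note: 0% = growth of vehicle-treated control cultures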; conditions: S. cerevisiae rad52 mutant growth inhibition, stronger effect = higher value
# In short: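 Genetically altered yeast (DNA damage repair defect) treated with compound; inhibition calculated relative to vehicle.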
# [2] = NCI Yeast Anticancer Drug Screen. Data for the wt1 strain (AID 149);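 note: 0% = growth of vehicle-treated wt1 cultures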; conditions: S. cerevisiae wt1 strain (SPY 50644) growth inhibition, stronger effect = higher value
# In short: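 wt1 yeast, compound-treated; % growth inhibition vs vehicle control.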
# [3] = NCI Yeast Anticancer Drug Screen. Data for the rad50EPP+ strain (AID 151);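 note: 0% = growth of vehicle-treated control cultures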; conditions: S. cerevisiae rad50 mutant strain, stronger effect = higher value
# In short: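 Strain rad50EPP+; compound exposure; % growth inhibition vs vehicle.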
# [4] = NCI Yeast Anticancer Drug Screen. Data for the mgt1 strain (AID 153); conditions: S. cerevisiae mgt1 mutant growth inhibition, stronger effect = higher value
# In short: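 Read-out: yeast growth inhibition vs vehicle control. Strain mgt1, drawn from a panel altered in DNA damage repair or cell cycle control.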
# [5] = NCI Yeast Anticancer Drug Screen. Data for the rad50 strain (AID 155);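 note: 0% = growth of vehicle-only cultures of the same strain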; conditions: S. cerevisiae rad50 strain growth inhibition, stronger effect = higher value
# In short: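 Genetically altered yeast (DNA repair pathway); compound treatment; growth inhibition vs vehicle ctrl.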
# [6] = NCI Yeast Anticancer Drug Screen. Data for the mec2-1 strain (AID 157); conditions: S. cerevisiae mec2-1 strain, stronger effect = higher value
# In short: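 Cells of the genetically defined mec2-1 yeast strain are incubated with test compound. Inhibition of growth is calculated against vehicle-treated controls.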
# [7] = NCI Yeast Anticancer Drug Screen. Data for the rad14 strain (AID 159);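 note: 0% = growth of vehicle-treated control cultures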; conditions: S. cerevisiae rad14 strain growth inhibition, stronger effect = higher value
# In short: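 Test compounds were applied to a repair-deficient yeast strain. Its growth was then compared with that of cultures given vehicle alone, and inhibition was expressed relative to those controls.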
# [8] = NCI Yeast Anticancer Drug Screen. Data for the sgs1 mgt1 strain (AID 161);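 note: 0% = growth of cultures given vehicle only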; conditions: S. cerevisiae sgs1 mgt1 strain, stronger effect = higher value
# In short: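 Read-out: growth inhibition vs vehicle controls. Cells: mutant yeast strain deficient in DNA damage repair.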
# [9] = NCI Yeast Anticancer Drug Screen. Data for the CLN2oe strain (AID 163);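 note: 0% = growth of vehicle-only control cultures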; conditions: S. cerevisiae CLN2oe strain, stronger effect = higher value
# In short: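 Strain altered in cell-cycle control, incubated with compound; growth compared to solvent-treated controls.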
# [10] = NCI Yeast Anticancer Drug Screen. Data for the cln2 rad14 strain (AID 165);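 note: 0% = growth equal to vehicle treated cultures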; conditions: S. cerevisiae cln2 rad14 strain, stronger effect = higher value
# In short: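 The screen exposed genetically defined yeast (cln2 rad14) to test compounds and scored growth inhibition relative to vehicle-treated controls.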
# [11] = NCI Yeast Anticancer Drug Screen. Data for the bub3 strain (AID 167); conditions: S. cerevisiae bub3 mutant strain, stronger effect = higher value
# In short: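 Yeast carrying a defined mutation is treated with each compound, and growth is compared with that of vehicle-exposed cells to give inhibition.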
# [12] = NCI Yeast Anticancer Drug Screen. Data for the wt2 strain (AID 169);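 note: 0% = growth of vehicle-treated yeast cultures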; conditions: S. cerevisiae wt2 strain growth inhibition, stronger effect = higher value
# In short: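 Steps: yeast strain treated with compound; growth recorded; inhibition calculated relative to cultures given vehicle alone.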
# [13] = NCI Yeast Anticancer Drug Screen. Data for the mlh1 strain (AID 171);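 note: 0% = growth of vehicle-treated control cultures of the same strain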; conditions: S. cerevisiae mlh1 strain growth inhibition, stronger effect = higher value
# In short: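 Yeast screen: mutant strain plus compound, growth scored against vehicle control wells.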
# [14] = NCI Yeast Anticancer Drug Screen. Data for the sgs1 strain (AID 173);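 note: 0% = growth of vehicle-only control cultures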; conditions: S. cerevisiae sgs1 mutant, stronger effect = higher value
# In short: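 Inhibition of yeast growth served as the measure. The mutant strain was treated with each compound, and growth was normalised to cultures receiving vehicle alone.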
# [15] = NCI Yeast Anticancer Drug Screen. Data for the mlh1 rad18 strain (AID 175); conditions: S. cerevisiae mlh1 rad18 strain growth inhibition, stronger effect = higher value
# In short: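 Compound-treated yeast growth, normalised to vehicle controls. Strain bears defined DNA repair mutations.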
# [16] = NCI Yeast Anticancer Drug Screen. Data for the rad18 strain (AID 177); conditions: S. cerevisiae rad18 mutant growth inhibition, stronger effect = higher value
# In short: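 Inhibition values reflect reduced yeast growth compared with vehicle-treated controls, using a strain engineered with a DNA damage repair defect.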
# [17] = at 5.0 µM (retest, dose inferred, filed as 0.5)
# [18] = at 50.0 µM (retest, dose inferred, filed as 5.0)
smiles,measurement,setting,value
Nc1ccc(S(=O)(=O)Nc2nc3c(c(=O)[nH]2)CCCC3)cc1,growth inhibition,[1]; at 1.2 µM,14%
same,growth inhibition,[1]; at 3.7 µM,18%
same,growth inhibition,[1]; at 11.0 µM,87% (active)
same,growth inhibition,[1]; at 33.0 µM,99% (active)
same,growth inhibition,[1]; at 100.0 µM,99% (active)
same,growth inhibition,[2]; at 1.2 µM,5%
same,growth inhibition,[2]; at 3.7 µM,31%
same,growth inhibition,[2]; at 11.0 µM,93% (active)
same,growth inhibition,[2]; at 33.0 µM,99% (active)
same,growth inhibition,[2]; at 100.0 µM,100% (active)
same,growth inhibition,[3]; at 1.2 µM,12%
same,growth inhibition,[3]; at 3.7 µM,47%
same,growth inhibition,[3]; at 11.0 µM,80% (active)
same,growth inhibition,[3]; at 33.0 µM,99% (active)
same,growth inhibition,[3]; at 100.0 µM,99% (active)
same,growth inhibition,[4]; at 1.2 µM,2%
same,growth inhibition,[4]; at 3.7 µM,0%
same,growth inhibition,[4]; at 11.0 µM,50%
same,growth inhibition,[4]; at 33.0 µM,98% (active)
same,growth inhibition,[4]; at 100.0 µM,99% (active)
same,growth inhibition,[5]; at 1.2 µM,21%
same,growth inhibition,[5]; at 3.7 µM,22%
same,growth inhibition,[5]; [17],31%
same,growth inhibition,[5]; at 11.0 µM,93% (active)
same,growth inhibition,[5]; at 33.0 µM,99% (active)
same,growth inhibition,[5]; [18],98% (active)
same,growth inhibition,[5]; at 50.0 µM,99.5% (active)
same,growth inhibition,[5]; at 100.0 µM,99% (active)
same,growth inhibition,[6]; at 1.2 µM,0%
same,growth inhibition,[6]; at 3.7 µM,4%
same,growth inhibition,[6]; [17],28%
same,growth inhibition,[6]; at 11.0 µM,48%
same,growth inhibition,[6]; at 33.0 µM,99% (active)
same,growth inhibition,[6]; [18],99% (active)
same,growth inhibition,[6]; at 50.0 µM,99.5% (active)
same,growth inhibition,[6]; at 100.0 µM,99% (active)
same,growth inhibition,[7]; at 1.2 µM,19%
same,growth inhibition,[7]; at 3.7 µM,33%
same,growth inhibition,[7]; at 11.0 µM,94% (active)
same,growth inhibition,[7]; at 33.0 µM,100% (active)
same,growth inhibition,[7]; at 100.0 µM,100% (active)
same,growth inhibition,[8]; [17],44%
same,growth inhibition,[8]; [18],99% (active)
same,growth inhibition,[8]; at 50.0 µM,99.5% (active)
same,growth inhibition,[9]; at 1.2 µM,5%
same,growth inhibition,[9]; at 3.7 µM,5%
same,growth inhibition,[9]; at 11.0 µM,21%
same,growth inhibition,[9]; at 33.0 µM,99% (active)
same,growth inhibition,[9]; at 100.0 µM,99% (active)
same,growth inhibition,[10]; [17],8%
same,growth inhibition,[10]; [18],99% (active)
same,growth inhibition,[10]; at 50.0 µM,99.2% (active)
same,growth inhibition,[11]; at 1.2 µM,33%
same,growth inhibition,[11]; at 3.7 µM,40%
same,growth inhibition,[11]; [17],14%
same,growth inhibition,[11]; at 11.0 µM,92% (active)
same,growth inhibition,[11]; at 33.0 µM,99% (active)
same,growth inhibition,[11]; [18],98% (active)
same,growth inhibition,[11]; at 50.0 µM,99.3% (active)
same,growth inhibition,[11]; at 100.0 µM,99% (active)
same,growth inhibition,[12]; at 1.2 µM,29%
same,growth inhibition,[12]; at 3.7 µM,73% (active)
same,growth inhibition,[12]; at 11.0 µM,99% (active)
same,growth inhibition,[12]; at 33.0 µM,100% (active)
same,growth inhibition,[12]; at 100.0 µM,100% (active)
same,growth inhibition,[13]; at 1.2 µM,8%
same,growth inhibition,[13]; at 3.7 µM,20%
same,growth inhibition,[13]; at 11.0 µM,75% (active)
same,growth inhibition,[13]; at 33.0 µM,99% (active)
same,growth inhibition,[13]; at 100.0 µM,99% (active)
same,growth inhibition,[14]; at 1.2 µM,36%
same,growth inhibition,[14]; at 3.7 µM,47%
same,growth inhibition,[14]; at 11.0 µM,95% (active)
same,growth inhibition,[14]; at 33.0 µM,99% (active)
same,growth inhibition,[14]; at 100.0 µM,99% (active)
same,growth inhibition,[15]; [17],84% (active)
same,growth inhibition,[15]; [18],99% (active)
same,growth inhibition,[15]; at 50.0 µM,99.4% (active)
same,growth inhibition,[16]; at 1.2 µM,33%
same,growth inhibition,[16]; at 3.7 µM,48%
same,growth inhibition,[16]; at 11.0 µM,85% (active)
same,growth inhibition,[16]; at 33.0 µM,99% (active)
same,growth inhibition,[16]; at 100.0 µM,99% (active)
CO[C@@]1([C@@H](Cl)c2ccccc2)C(=O)N(C)/C(=C\c2ccccc2)C(=O)N1C,growth inhibition,[1]; at 1.2 µM,0%
same,growth inhibition,[1]; at 3.7 µM,1%
same,growth inhibition,[1]; at 11.0 µM,3%
same,growth inhibition,[1]; at 33.0 µM,7%
same,growth inhibition,[1]; at 100.0 µM,8%
same,growth inhibition,[2]; at 1.2 µM,0%
same,growth inhibition,[2]; at 3.7 µM,0%
same,growth inhibition,[2]; at 11.0 µM,-2%
same,growth inhibition,[2]; at 33.0 µM,-1%
same,growth inhibition,[2]; at 100.0 µM,-1%
same,growth inhibition,[3]; at 1.2 µM,-1%
same,growth inhibition,[3]; at 3.7 µM,-3%
same,growth inhibition,[3]; at 11.0 µM,-6%
same,growth inhibition,[3]; at 33.0 µM,0%
same,growth inhibition,[3]; at 100.0 µM,5%
same,growth inhibition,[4]; at 1.2 µM,-1%
same,growth inhibition,[4]; at 3.7 µM,-1%
same,growth inhibition,[4]; at 11.0 µM,-1%
same,growth inhibition,[4]; at 33.0 µM,39%
same,growth inhibition,[4]; at 100.0 µM,50%
same,growth inhibition,[5]; at 1.2 µM,2%
same,growth inhibition,[5]; at 3.7 µM,6%
same,growth inhibition,[5]; [17],-12%
same,growth inhibition,[5]; at 11.0 µM,9%
same,growth inhibition,[5]; at 33.0 µM,11%
same,growth inhibition,[5]; [18],14%
same,growth inhibition,[5]; at 50.0 µM,-7.3%
same,growth inhibition,[5]; at 100.0 µM,15%
same,growth inhibition,[6]; at 1.2 µM,-3%
same,growth inhibition,[6]; at 3.7 µM,-1%
